hgDAF-12 ag = hgDAF-12 agonism, primary luciferase screen; AID 687014; 370,000 tested, 1.8% active; activation, % at 6.8 µM; HEK293 GAL4-hgDAF12 UAS-luciferase reporter, agonist luminescence; normalized to butyrate control;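 active means activation above a cutoff set at the mean of all screened compounds plus 3 SD, cut at about 10% in these data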;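 further: 0% = DMSO wells and 100% = sodium butyrate wells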
ssDAF-12 act = S. stercoralis DAF-12 activation, primary screen. HEK293 ssDAF-12/GRIP1 lit1-tk-luc reporter, luminescence; % of 3 µM dafachronic acid response. activation, % at 6.8 µM. 370,000 tested, 1% active. AID 652126;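 active means activation above the mean over all tested compounds plus 3 SD, cut at about 0.9% in these data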;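 further: 0% = DMSO-only wells and 100% = 3 µM delta7-dafachronic acid wells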
DAX1 inh-1 = NR0B1 (DAX1) inhibition | HEK293 Gal4-DAX1 luciferase reporter, luminescence | 340,000 tested, 0.99% active | inhibition, % at 6.75 µM | P51843;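 active means inhibition above the mean over all tested compounds plus 3 SD, cut at about 4.2% in these data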;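 further: 0% = DAX1-transfected cells with DMSO and 100% = empty-vector control cells with DMSO; inhibition shows as a rise in luminescence from relieved DAX1 repression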
Target sequence (P51843 207-470 limits assumed): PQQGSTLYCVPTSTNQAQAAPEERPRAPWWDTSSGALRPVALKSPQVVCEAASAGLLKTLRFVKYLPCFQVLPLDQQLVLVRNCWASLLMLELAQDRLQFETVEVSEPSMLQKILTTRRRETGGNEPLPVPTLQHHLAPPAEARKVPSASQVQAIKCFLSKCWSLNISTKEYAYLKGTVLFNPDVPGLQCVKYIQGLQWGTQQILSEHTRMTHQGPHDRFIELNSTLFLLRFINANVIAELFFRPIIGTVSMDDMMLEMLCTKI
hcDAF12 agonist = activators of H. contortus DAF-12 nuclear receptor; HEK293 hcDAF-12 lit1-tk-luc reporter, luminescence; 0% DMSO, 100% Δ7-dafachronic acid; activation, % at 6.8 µM; 370,000 tested, 1.4% active;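 active means activation above the mean of all tested compounds plus 3 SD, cut at about 5.5% in these data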;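 further: 100% = response to 3 µM Δ7-dafachronic acid high control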
DAX1 inh-2 = inhibitors of DAX1 repression of SF-1 activated StAR promoter. HEK293T StAR-luciferase reporter, SF-1/DAX-1 repression relief. 370,000 tested, 1.1% active. AID 652010. inhibition, % at 6.8 µM;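 active means inhibition above the mean over all tested compounds plus 3 SD, cut at about 3.6% in these data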;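 further: 0% = DAX-1 cells with DMSO and 100% = cells lacking DAX-1 with DMSO; higher inhibition means more luminescence from relief of DAX-1 repression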
* hit, by the source's call; · = no result given. This is a sample that favours compounds with a hit; in the whole collection about 4.1% have one here.

SMILES	hgDAF-12 ag	ssDAF-12 act	DAX1 inh-1	hcDAF12 agonist	DAX1 inh-2
COC(=O)N1C[C@H](Oc2cccc3ccccc23)[C@H]2C[C@@H]1c1ccccc1O2	-2.2	-1.2	·	-3.6	-1.1
COc1ccccc1NS(=O)(=O)c1cccc(C(=O)OCc2nc3ccccc3s2)c1	4.8	2.7*	1.4	5.6*	1.0
Cc1ccc(S(=O)(=O)NCC(=O)N2CCN(c3ccccn3)CC2)cc1C	1.6	-1.2	·	0.8	-0.8
O=S(=O)(c1ccc(F)cc1)N1CCN=C1SCc1cccnc1	1.0	-1.2	7.1*	-1.2	0.7
CCOC(=O)[C@@]12CCCC=C1N(CCc1ccc(Cl)cc1)C(=O)[C@H]2CC(=O)NCc1ccc(OC)c(OC)c1	-3.7	-1.2	·	-3.9	-1.8
CSc1nnc(-c2ccccc2)c(-c2ccccc2)n1	-2.0	-1.8	0.0	-1.6	0.2
Cc1ccc(Nc2cc(C)nc(N3CCOCC3)n2)cc1	4.0	0.3	1.0	5.7*	0.9
Cc1n[nH]c(C)c1S(=O)(=O)NCCc1ccccc1F	-3.3	-2.1	·	-1.4	-0.6
O=c1oc2ccccc2c(N2CCCC2)c1[N+](=O)[O-]	-3.0	-1.0	4.7*	-1.3	0.1
Cc1nc2c(ncn2-c2ccccc2)c(=O)n1NC(=O)CN1CCCCC1	2.6	-2.4	4.5*	0.2	0.0
O=c1c2ccccc2nc2n1CCc1ccc(Br)cc1-2	1.7	-1.2	·	0.1	0.1
CCCCCCCCN1C(=O)[C@@H](CC(=O)N2CCN(C(=O)c3ccco3)CC2)C[C@@]2(C(=O)OC)C1=C[C@H](C(C)(C)C)O[C@@H]2C	-0.4	-0.8	·	0.5	-0.1
C/C(=N/NC(=O)Nc1ccccc1)c1ccc(C)cc1	-2.1	-1.2	2.2	-1.6	-0.2
Cn1c(=O)[nH]c(=O)c2c1nc(Br)n2C/C=N/Nc1ccccc1	-2.4	-0.4	0.7	0.1	3.7*
CCOC1=C2[C@@H](CN(S(=O)(=O)c3ccc(C)cc3)[C@H]2c2ccccc2)[C@H]2C(=O)N(c3ccccc3)C(=O)[C@H]2C1	0.4	-0.4	·	1.7	2.0
COC(=O)C1=C(C)N(Cc2ccccc2C(F)(F)F)C(=NCc2ccc3c(c2)OCO3)NC1c1cccc(C(F)(F)F)c1 (centres undefined)	3.4	-1.0	·	-1.2	-0.4
O=C(Nc1ccc2c(c1)OCO2)Nc1ccccn1	12.2*	-0.1	1.1	2.4	2.0
N/C(=N\OC(=O)c1ccc([N+](=O)[O-])cc1)c1cccnc1	2.5	-1.5	0.6	0.3	-0.2
OCCCNc1ncnc2c1ncn2[C@H]1CN(C2CCCC2)C[C@@H](CO)O1	-5.7	-1.6	·	-0.9	-0.1
O=C(N/N=C/c1c[nH]c2ccccc12)c1[nH]c2ccc(Br)cc2c1-c1ccccc1	-2.0	1.4*	1.4	4.4	1.9
CCOC(=O)c1ccc(NC(=O)CCn2nnc3ccccc32)cc1	4.4	-1.5	0.1	0.9	-0.2
CC(NC(=O)NC(=O)c1ccc(Cl)cc1)c1ccccc1 (centres undefined)	-0.1	-0.9	-0.8	-2.4	-4.5
O=C(NCc1ccccc1)[C@H]1CCCN1C(=O)[C@H]1CCCN1C(=O)c1ccccc1	0.5	-1.3	·	-0.7	0.3
O=C(COC(=O)c1ccc(F)cc1F)Nc1cccc(S(=O)(=O)N2CCOCC2)c1	1.6	-0.8	-1.1	-2.2	3.6*
CC(/C=C/C=C/c1ccccc1)=N\NC(=O)c1cccnc1	5.8	-1.1	4.5*	-0.3	-1.2
SMILES	hgDAF-12 ag	ssDAF-12 act	DAX1 inh-1	hcDAF12 agonist	DAX1 inh-2
COC(=O)C1=C(C)N(Cc2ccc(F)cc2)C(=S)NC1c1cccc(Br)c1 (centres undefined)	-1.9	-1.3	·	-1.4	0.9
CC1(C2CC2)NC(=O)N(CC(=O)Nc2ccccc2-c2ccccc2)C1=O (centres undefined)	0.2	-0.6	0.8	-0.4	-0.8
Nc1c(Cl)ncnc1N/N=C/c1ccnc2ccccc12	7.8	-1.4	-0.9	-0.2	0.1
COc1ccccc1-c1cccc2[nH]c3c(c12)CCN1C(=O)[C@H]2[C@H](C)ON(C)[C@H]2C[C@@H]31	-1.2	-1.0	·	-2.0	0.7
O=C(Nc1nc2ccc(Cl)cc2s1)[C@@H]1CCCN1C(=O)c1cccs1	9.6	0.2	1.4	5.7*	0.6
C#CCNC(=O)C[C@H]1C[C@@]2(C(=O)OC)C(=C[C@H](C3CCCC3)O[C@@H]2C)N(Cc2ccccc2)C1=O	1.1	-1.2	·	-0.8	-0.9
Cn1c(SCCc2ccccc2)nnc1-c1ccco1	13.0*	-0.3	·	4.6	1.5
COC(=O)N1C[C@H](OC(=S)Nc2ccc(OC)cc2OC)[C@H]2C[C@@H]1c1ccccc1O2	-3.7	-1.3	·	-1.0	-0.6
CC(C)C(=O)N[C@H]1[C@H](O)CCC[C@]12C(=O)N(Cc1ccccc1)c1ccccc12	2.6	-0.8	·	-2.1	1.4
CC(=O)c1c(C)[nH]c(C(=O)Nc2ccc(Cl)cc2)c1C	9.4	0.1	1.4	3.7	1.5
C=CCNc1nnc(-c2ccncc2)s1	1.9	-1.0	0.0	-0.7	-0.3
CC1Sc2ccc(S(=O)(=O)N(C)Cc3ccccc3)cc2NC1=O (centres undefined)	-0.6	-1.0	-0.6	-0.8	-0.3
COc1ccccc1N=Nc1c(O)[nH]c2ccc(Br)cc12	2.2	1.0*	1.1	6.4*	0.0
COc1ccc(S(=O)(=O)c2ccc(OC)cc2)cc1	-1.3	-1.3	0.0	0.3	-1.1
O=C(O)C1(c2ccccc2)CCN(S(=O)(=O)c2ccccc2)CC1	0.5	1.0*	-0.4	-0.5	-0.3
CCOC(=O)CC[C@@]1(C(=O)OCC)C[C@@H](CC(=O)NCc2ccc(C)o2)C(=O)N2CCCC=C21	-1.3	-1.0	·	-1.2	0.2
CC(=O)c1cccc(NC(=O)c2ccoc2C)c1	-2.6	-1.4	0.0	-1.0	-0.3
O=C(NCc1ccco1)c1ccc2c(=O)n(-c3ccccc3)c(=S)[nH]c2c1	-1.1	-0.9	4.9*	-0.4	-0.8
COc1ccc(-c2cc3c(=O)n(CC(=O)NCCCN4CCC(N5CCCCC5)CC4)nc(C)n3n2)cc1	0.9	-1.2	1.1	-0.4	4.5*
COc1ccccc1Cc1c(-c2ccco2)nc2c3ccccc3ccn12	6.7	0.6	·	5.7*	0.7
Cn1c(-c2ccc(F)cc2)cnc1SCC(=O)N1CCCCC1	12.5*	0.3	0.6	2.8	2.1
C=Cn1cc[n+](CC(=O)c2cccs2)c1	1.2	0.4	-0.6	5.6*	-0.2
O=C(Nc1ccccc1C(=O)Nc1ccccc1)c1ccccc1Br	-1.0	-0.5	0.2	-0.3	-0.6
O=C(Nc1cccc2ccccc12)C(=O)C1C(=O)Nc2ccccc21 (centres undefined)	2.5	-0.1	0.1	6.1*	-0.2
CN1CCN(c2nc(-c3ccc(C(C)(C)C)cc3)nc3ccccc23)CC1	2.2	-0.6	0.2	6.2*	1.5
Cc1ccc(OCC(=O)O/N=C(\N)c2cccc([N+](=O)[O-])c2)cc1C	2.6	-0.1	1.7	6.0*	0.1
COc1ccc(-c2noc(-c3ccc(Cl)cc3[N+](=O)[O-])n2)cc1OC	6.6	-0.7	2.6	5.7*	0.9
COc1ccc(NC(=O)c2scc(S(=O)(=O)C(C)C)c2N)cc1	10.9*	1.2*	2.5	4.7	2.3
Cc1cc(C(=O)Nc2ccc(N3CCCCC3)cc2)no1	11.4*	0.4	1.0	4.9	3.0

Assay outcomes (PubChem BioAssay)
